# Structures can show the parent of a compound that is named as a salt.
# System: Danio rerio larvae (5 dpf)
# Experiment: excitability (activity period 17 minus period 16, 1-s interval sound) minus DMSO control (percentage points); higher = more acoustic excitability than DMSO larvae
# Settings: 10 µM; exposure time: 3 h pre-incubation + 3 h imaging
# Procedure: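 Wild-type 5 dpf zebrafish larvae (n=48 per drug, 96-well plates, 28.5 °C) were exposed to Tocris FDA-approved library compounds at 10 µM (0.1% DMSO) for 3 h before and 3 h during imaging. Images were taken every 6 s during visual (moving coloured lines) and acoustic stimuli, and larvae were tracked with the DeepLabCut-based Z-LaP Tracker. Each behavioural measure is the treated-group mean minus the DMSO vehicle control mean (n=844), in percentage points. This mapping covers compounds with 4-character plate codes.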
row,Compound,excitability
1,Cc1cn([C@H]2C=C[C@@H](CO)O2)c(=O)[nH]c1=O [Stavudine],1.32
2,COc1ccc(-c2ccc3cc(C(=O)O)ccc3c2)cc1C12CC3CC(CC(C3)C1)C2 [Adapalene],0.726
3,Brc1c(NC2=NCCN2)ccc2nccnc12,6.71
4,CCCCCCCCc1ccc(CCC(N)(CO)CO)cc1,14.6
5,CN(CCOc1ccc(CC2SC(=O)NC2=O)cc1)c1ccccn1 (stereo not given) [Rosiglitazone],17.9
6,CCCc1nc2c(C)cc(-c3nc4ccccc4n3C)cc2n1Cc1ccc(-c2ccccc2C(=O)O)cc1 [Telmisartan],15.1
7,Cn1nnc2c(C(N)=O)ncn2c1=O [Temozolomide],0.618
8,Nc1ncn([C@H]2C[C@H](O)[C@@H](CO)O2)c(=O)n1 [Decitabine],8.23
9,Cc1ccsc1C(=CCCN1CCC[C@@H](C(=O)O)C1)c1sccc1C [Tiagabine hydrochloride],-6.75
10,COc1ccc([C@@H]2Sc3ccccc3N(CCN(C)C)C(=O)[C@@H]2OC(C)=O)cc1 [Diltiazem hydrochloride],1.06
11,C[C@]12CC[C@@H]3c4ccc(O)cc4C[C@@H](CCCCCCCCC[S+]([O-])CCCC(F)(F)C(F)(F)F)[C@H]3[C@@H]1CC[C@@H]2O (stereo not given in full),3.06
12,O=C1CCc2cc(OCCCCc3nnnn3C3CCCCC3)ccc2N1 [Cilostazol],9.2
13,COc1cc(Nc2c(C#N)cnc3cc(OCCCN4CCN(C)CC4)c(OC)cc23)c(Cl)cc1Cl [Bosutinib],7.41
14,CO[C@H]1/C=C/O[C@@]2(C)Oc3c(C)c(O)c4c(O)c(c5c(nc6cc(C)ccn65)c4c3C2=O)NC(=O)/C(C)=C\C=C\[C@H](C)[C@H](O)[C@@H](C)[C@@H](O)[C@@H](C)[C@H](OC(C)=O)[C@@H]1C [Rifaximin],5.77
15,CCCN(CCC)S(=O)(=O)c1ccc(C(=O)O)cc1 [Probenecid],5.41
16,O=C(NCC1CCCCN1)c1cc(OCC(F)(F)F)ccc1OCC(F)(F)F (stereo not given) [Flecainide acetate],6.31
17,CCCc1nc(C(C)(C)O)c(C(=O)O)n1Cc1ccc(-c2ccccc2-c2nnn[nH]2)cc1 [Olmesartan],0.0977
18,CC(C)(C#N)c1cc(Cn2cncn2)cc(C(C)(C)C#N)c1 [Anastrozole],3.43
19,CCOC(=O)c1ncn2c1CN(C)C(=O)c1cc(F)ccc1-2 [Flumazenil],2.65
20,C[C@@H](O[C@H]1OCCN(Cc2n[nH]c(=O)[nH]2)[C@H]1c1ccc(F)cc1)c1cc(C(F)(F)F)cc(C(F)(F)F)c1 [Aprepitant],8.09

row,Compound,excitability
1,CN1CC2c3ccccc3Oc3ccc(Cl)cc3C2C1 (stereo not given) [Asenapine maleate],14.2
2,N#Cc1ccc(C(c2ccc(C#N)cc2)n2cncn2)cc1 [Letrozole],0.318
3,Cc1c(-c2ccc(O)cc2)n(Cc2ccc(OCCN3CCCCCC3)cc2)c2ccc(O)cc12 [Bazedoxifene acetate],15.4
4,CC(C)c1nc(CN(C)C(=O)N[C@H](C(=O)N[C@@H](Cc2ccccc2)C[C@H](O)[C@H](Cc2ccccc2)NC(=O)OCc2cncs2)C(C)C)cs1 [Ritonavir],8.43
5,CC(=O)O[C@]1(C(C)=O)CC[C@H]2[C@@H]3C=C(C)C4=CC(=O)CC[C@]4(C)[C@H]3CC[C@@]21C [Megestrol Acetate],12.4
6,CC1(C)O[C@@H]2[C@@H](CO[C@@]3(COS(N)(=O)=O)OC(C)(C)O[C@@H]23)O1 [Topiramate],2
7,CNC(=O)c1ccccc1Sc1ccc2c(/C=C/c3ccccn3)n[nH]c2c1 [Axitinib],1.48
8,Cc1ccc(N(CC2=NCCN2)c2cccc(O)c2)cc1 [Phentolamine Mesylate],15.6
9,CCCN(CCc1cccs1)[C@H]1CCc2c(O)cccc2C1 [Rotigotine hydrochloride],13.6
10,Nc1ncn([C@@H]2O[C@H](CO)[C@@H](O)[C@H]2O)c(=O)n1 [5-Azacytidine],-2.47
11,Cc1nc(-c2ccc(OCC(C)C)c(C#N)c2)sc1C(=O)O [Febuxostat],-0.805
12,COC(=O)C1=C(C)NC(C)=C(C(=O)OC(C)C)C1c1cccc2nonc12 (stereo not given) [Isradipine],15.3
13,CCOC(=O)[C@H](CCc1ccccc1)N[C@H]1CCc2ccccc2N(CC(=O)O)C1=O [Benazepril hydrochloride],0.927
14,CN(C)CC/C=C1/c2ccccc2COc2ccc(CC(=O)O)cc21 [Olopatadine hydrochloride],5.43
15,C#C[C@]1(O)CC[C@H]2[C@@H]3CCC4=CC(=O)CC[C@@H]4[C@H]3CC[C@@]21CC [Levonorgestrel],3.64
16,CCC(C)(C)C(=O)O[C@H]1C[C@@H](C)C=C2C=C[C@H](C)[C@H](CC[C@@H]3C[C@@H](O)CC(=O)O3)[C@H]21 [Simvastatin],10.2
17,CCOc1nc2cccc(C(=O)O)c2n1Cc1ccc(-c2ccccc2-c2noc(=O)[nH]2)cc1 [Azilsartan],4.01
18,CC(C)N(CCCCOCC(=O)NS(C)(=O)=O)c1cnc(-c2ccccc2)c(-c2ccccc2)n1 [Selexipag],5.98
19,CC(C)(C(=O)c1cccnc1)c1cccnc1 [Metyrapone],15.8
20,CC1CNc2c(cccc2S(=O)(=O)N[C@@H](CCCNC(=N)N)C(=O)N2CC[C@@H](C)C[C@@H]2C(=O)O)C1 (stereo not given in full) [Argatroban],0.775
